The structures appear in SMILES notation. Records with an inconclusive call do not appear. The source made the active and inactive calls. How the source made its calls: active means hit-call score of the fitted dose curve at least 0.9, where 1 is the maximum; inconclusive means response in the unintended direction; inactive means score below 0.9.

Chain of Glucocorticoid receptor (Homo sapiens) (P04150 whole entry, looked up): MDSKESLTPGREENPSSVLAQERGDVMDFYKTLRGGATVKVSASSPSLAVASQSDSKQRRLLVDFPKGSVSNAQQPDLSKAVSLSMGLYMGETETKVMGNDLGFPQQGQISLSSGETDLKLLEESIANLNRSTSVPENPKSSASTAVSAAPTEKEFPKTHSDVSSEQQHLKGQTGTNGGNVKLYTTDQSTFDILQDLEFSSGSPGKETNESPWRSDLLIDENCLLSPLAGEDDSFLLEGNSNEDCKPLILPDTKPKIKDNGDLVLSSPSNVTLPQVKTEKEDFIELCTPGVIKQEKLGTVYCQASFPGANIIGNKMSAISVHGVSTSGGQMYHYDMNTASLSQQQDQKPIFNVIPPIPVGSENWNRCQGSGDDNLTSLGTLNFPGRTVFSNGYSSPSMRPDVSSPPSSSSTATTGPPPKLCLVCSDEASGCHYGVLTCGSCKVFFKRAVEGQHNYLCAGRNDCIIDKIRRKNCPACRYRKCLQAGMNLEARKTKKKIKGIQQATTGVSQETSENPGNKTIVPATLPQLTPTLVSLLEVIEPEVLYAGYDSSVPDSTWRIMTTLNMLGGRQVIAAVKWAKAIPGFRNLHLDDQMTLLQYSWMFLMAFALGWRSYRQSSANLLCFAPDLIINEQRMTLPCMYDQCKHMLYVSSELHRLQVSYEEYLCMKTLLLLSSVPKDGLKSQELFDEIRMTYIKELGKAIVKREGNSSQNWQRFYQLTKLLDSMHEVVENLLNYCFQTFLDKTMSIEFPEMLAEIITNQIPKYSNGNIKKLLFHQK

This assay addresses Glucocorticoid receptor (Homo sapiens) (UniProt P04150). The assay is described as follows: ATG_GR_TRANS: Attagene TRANS-FACTORIAL HepG2 Assay for human Glucocorticoid Receptor (GR) (AID 2282978).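 Further: activators score as hits since higher reporter transcript over DMSO is fitted.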 As to conditions: HepG2 Attagene TRANS GR reporter, mRNA transcription. The procedure: ATG_TRANS is a cell-based, multiplexed-readout assay that uses HepG2, a human liver cell line, with measurements taken at 24 hours after chemical dosing in a 24-well plate.ATG_GR_TRANS is one of 30 assay component(s) measured or calculated from the ATG_TRANS assay. It is designed to make measurements of mRNA induction, a form of inducible reporter, as detected with fluorescence intensity signals by Reverse transcription polymerase chain reaction (RT-PCR) and Capillary electrophoresis technology.Data from the assay component ATG_GR_TRANS was analyzed into 1 assay endpoint. This assay endpoint, ATG_GR_TRANS, was analyzed in the positive analysis fitting direction relative to DMSO as the negative control and baseline of activity. Using a type of inducible reporter, measures of mRNA for gain-of-signal activity can be used to understand the reporter gene at the transcription factor-level as they relate to the gene NR3C1. Furthermore, this assay endpoint can be referred to as a primary readout, because this assay has produced multiple assay endpoints where this one serves a reporter gene function. To generalize the intended target to other relatable targets, this assay endpoint is annotated to the nuclear receptor intended target family, where the subfamily is steroidal.
Human liver HepG2 cells are transiently transfected with multiple reporter transcription units (MRTUs) in 6-well plates using FuGene 6 reagent (Roche; 3 ml FuGene/1 mg DNA). The MRTU constructs are regulated by a cis-regulating element (promoter). […] A major difference between the CIS and TRANS system is that in CIS activities of endogenous TFs are measured, whereas the TRANS assay evaluates changes in activities of exogenous, chimeric NR-Gal4 proteins. […] At the end of 24 hour incubation, total RNA was isolated using TriZol reagent (Invitrogen). The isolated RNA is then reverse-transcribed using oligo(dT) primer and Mo-MLV reverse transcriptase (Invitrogen) with DNAse I (Ambion) treatment for 30 min. The one-tenth of the produced cDNA was amplified by PCR using Taq DNA polymerase (Invitrogen) and two reporter sequence-specific primers. The PCR products were fluorescently labeled by primer extension with 6-arboxyfluorescein (6-FAM) 5'-labeled reporter sequence-specific primer (2 min at 95 C, 20 s at 68 C and 10 min at 72 C) and these products were digested with 5U of HpaI (New England Biolabs) for 2h at 37 C. The fragments were purified using Qiaquick PCR columns (Qiagen), analyzed on an ABI 3130xL genetic analyzer (Applied Biosystems) with peak positions identified by using a set of X-rhodamine (ROX)-labeled MapMarker1000 molecular weight standards (BioVentures). The raw capillary electrophoresis data was processed using Attagraph software (Attagene).
On to `c1ccc2c(c1)sc1ccccc12`, for which the compound was called inactive.

With `CO/N=C(/C(=O)OC)c1ccccc1COc1ccccc1C`, the compound was classed as inactive.

For `OCC(F)(F)OC(F)(F)C(F)(F)OC(F)(F)CO`, the compound was called inactive.

With `Nc1ccc(Sc2ccc(N)cc2)cc1`, the call was inactive.

As to `N#Cc1cc([N+](=O)[O-])ccc1N`, the compound was classed as inactive.

Regarding `CC(Cl)(Cl)C(=O)O`, the compound was called inactive.

Take `NC(=O)C(F)(F)C(F)(F)F`: the call was inactive.

As for `O=C(O)C(F)(OC(F)(F)C(F)(F)C(F)(F)F)C(F)(F)F` (stereo not given), the result was inactive.

In the case of `Cc1c([N+](=O)[O-])cc2c(c1[N+](=O)[O-])C(C)(C)CC2(C)C`, the call was inactive.

With `O=C(O)C(Cl)Cl`, the result was inactive.

Take `Oc1ccc(I)cc1`: the outcome was inactive.

Take `O=S(=O)(F)C(F)(F)C(F)(F)C(F)(F)C(F)(F)C(F)(F)C(F)(F)C(F)(F)C(F)(F)F`: the outcome was inactive.

In the case of `O=C(O)C(F)(F)OC(F)(F)C(F)(F)OC(F)(F)C(=O)O`, the call was inactive.

On to `CC(Cl)CN(C)C` (stereo not given), for which the call was inactive.

Take `CCCCC(CC)COP(=O)(Oc1ccccc1)Oc1ccccc1` (stereo not given): the compound was called inactive.

`CC(C)(C)OOC(C)(C)C`: the result was inactive.

Take `CC(C)(C)c1ccccc1OP(=O)(Oc1ccccc1)Oc1ccccc1`: the outcome was inactive.

Turning to `O=C(O)C(F)(F)OC(F)(F)C(F)(F)OC(F)(F)F`, the compound was called inactive.

As for `O=[N+]([O-])c1cc(Cl)ccc1Cl`, the call was inactive.

Regarding `COC(N)=O`, the compound was classed as inactive.

For the compound `CC(O)C#N` (stereo not given), the result was inactive.

Take `CN(C)C(=O)Cl`: the compound was classed as inactive.

Turning to `c1ccc(OP(Oc2ccccc2)Oc2ccccc2)cc1`, the compound was called inactive.

With `CCCCN(CC)C(=O)SCCC`, the outcome was inactive.

Take `NNC(N)=S`: the result was inactive.

As for `C/C(=N\NC(=O)Nc1cc(F)cc(F)c1)c1ncccc1C(=O)O`, the call was inactive.

With `CCOP(=S)(OCC)SCn1nnc2ccccc2c1=O`, the result was inactive.

Consider `OCC(F)(F)OC(F)(F)C(F)(F)OC(F)(F)C(F)(F)OC(F)(F)CO`, for which the compound was classed as inactive.

With `ClC(Cl)=C(c1ccc(Cl)cc1)c1ccccc1Cl`, the outcome was inactive.

As to `N#Cc1c(-c2ccc(Cl)cc2)[nH]c(C(F)(F)F)c1Br`, the compound was classed as inactive.

As for `CCCCc1ccc(O)cc1`, the compound was classed as inactive.

Regarding `O=c1[nH]c2ccccc2c(=O)o1`, the outcome was inactive.

Turning to `CC(C)(C)N(NC(=O)c1ccc(Cl)cc1)C(=O)c1ccccc1`, the result was inactive.

Take `COP(=O)(CCC(=O)NCO)OC`: the result was inactive.

Regarding `Cc1ccc(C(=O)Cl)cc1`, the outcome was inactive.

For the compound `FC(F)(F)c1ccc(Cl)cc1`, the compound was called inactive.

For `CCCCC(CC)COC(=O)c1c(Br)c(Br)c(Br)c(Br)c1C(=O)OCC(CC)CCCC` (stereo not given), the AC50 is 14.1 µM (active).

For the compound `CCN(CC)C1CCCCC1`, the result was inactive.

For the compound `Cc1cc(C)c(C(=O)P(=O)(c2ccccc2)c2ccccc2)c(C)c1`, the compound was classed as inactive.

Regarding `CCOP(=S)(NC(C)C)Oc1ccccc1C(=O)OC(C)C` (stereo not given), the result was inactive.

One may read the AC50 as the concentration giving half of the maximal activity seen.

(Values after PubChem BioAssay (EPA / NIEHS).)
